Bioassay records from PubChem.
AmpC inh no detg: blocks E. coli AmpC beta-lactamase in detergent-free assay; P00811; AmpC nitrocefin hydrolysis, absorbance 480 nm, 0.0001% Triton; Potency, µM (highest dose often 57.1 µM), for inactives: at the highest dose activity change, negative = inhibition, hits mostly inhibitors; actives 0.52% (n = 330,000); AID 485341;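 note: plate controls were no compound for no effect and no enzyme for full effect; nearly all actives have a fitted effect of over 20% in size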
Target sequence (P00811 whole entry, looked up): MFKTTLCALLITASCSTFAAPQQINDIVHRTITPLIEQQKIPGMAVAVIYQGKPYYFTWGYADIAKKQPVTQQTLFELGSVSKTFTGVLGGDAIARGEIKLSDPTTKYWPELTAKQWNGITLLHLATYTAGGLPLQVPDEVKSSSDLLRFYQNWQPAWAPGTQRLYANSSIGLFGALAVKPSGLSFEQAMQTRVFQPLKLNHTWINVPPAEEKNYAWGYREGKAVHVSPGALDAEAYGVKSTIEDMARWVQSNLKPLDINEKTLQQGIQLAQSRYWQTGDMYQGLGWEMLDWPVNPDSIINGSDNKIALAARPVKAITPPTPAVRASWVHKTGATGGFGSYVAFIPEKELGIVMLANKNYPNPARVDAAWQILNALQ
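AmpC (5.3 nM in the dispensed reagent) in 20 mM phosphate pH 7.0 with 0.01% (detergent screen) or 0.0001% Triton X-100 was preincubated with compounds for 15 min at room temperature. Nitrocefin was then added from an 800 uM solution, and hydrolysis was followed at 480 nm.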
AmpC detergent: inhibitors of E. coli AmpC beta-lactamase with detergent. AID 485294. P00811. Potency, µM (doses to about 114 µM), inactives show top-dose activity change, negative = inhibition, hits mostly inhibitors. actives 0.041% (n = 370,000). AmpC hydrolysis of nitrocefin, absorbance 480 nm, 0.01% Triton;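 note: 0% = no-compound wells and -100% = no-enzyme wells; nearly all actives have a fitted effect of over 25% in size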
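20 mM phosphate pH 7.0 + 0.01% (detergent screen) or 0.0001% Triton X-100; 5.3 nM AmpC reagent; cpd preinc 15 min RT; nitrocefin (800 uM stock) to start; A480 q20 s × 4 min; Activity was normalised to no-enzyme and no-compound control wells.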
MARV entry inh: blocks Marburg virus binding to or entry into cells; actives 1.8% (n = 300,000); Marburg virus pseudotyped entry inhibition, cell reporter; Potency, µM (top dose mostly 37.8 µM), without a hit: at the highest dose activity change, negative = inhibition, hits mostly inhibitors; AID 540276; calls by dose curve; tested in HEK293 cells
LASV entry inh: Lassa virus entry inhibition; Potency, µM (highest dose often 37.9 µM), for the others: at the top dose activity change, negative = inhibition, usual class: inhibitors; AID 540256; actives 1.2% (n = 300,000); Lassa virus pseudotype entry inhibition, cell reporter; calls by dose curve; tested in HEK293 cells; note: nearly all actives have a fitted effect of over 50% in size
AMA1 RON2 block: disrupts binding of P. falciparum AMA1 to RON2. AlphaScreen AMA1-biotinylated RON2 peptide binding. actives 0.2% (n = 360,000). Potency, µM (titrated, usually from 58.2 µM), inactives show at the highest dose activity change, negative = inhibition, usual class: inhibitors;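 note: 0% = vehicle wells and -100% = peptide control; nearly all actives have a fitted effect of over 45% in size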
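AMA1 (3D7) with his tag at 25 nM final met compounds first, then biotinylated RON2 peptide at 25 nM; detection used donor plus acceptor beads, 10 µg/mL apiece, read by AlphaScreen after 30 min at room temperature.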
The depositor's hits bear a star; ? = inconclusive; · = no result shown; [ ] = dose if it differs, or a comment. Shown are actives, neighbours in structure and some others; about 2.3% of the full set was active somewhere. Unless noted, calls come from the whole dose curve; as a rule, active = well fitted curve in the direction sought with a large enough effect; inconclusive = small, poorly fitted or top-dose-only effect, or another doubt; inactive = no such curve, though single readings can be large; an effect the other way counts as inactive or inconclusive. Unless noted, % is set by controls: 0 for no effect and ±100 for the full control effect; potency is the fitted concentration of half-maximal effect.

SMILES	AmpC inh no detg	AmpC detergent	MARV entry inh	LASV entry inh	AMA1 RON2 block
CCOc1ccc2c(c1)-c1c(ssc1=S)C(C)(C)N2C	-31%	-1%	-25%[46.1 µM]	0%	10µM*
COc1cc(NC(=O)Cn2cc(S(=O)(=O)N3CCC(C)CC3)c3ccccc3c2=O)cc(OC)c1OC	·	13%	10µM*	-26%[46.1 µM]	·
CCN1CCN(c2ccc(NC(=O)c3ccc4c(c3)[nH]c(=O)n4Cc3ccc(OC)cc3)cc2)CC1	67%	?	7.9µM*	?	?
Cc1ccc(N2CC(NC(=O)C3CCCCC3)CC2=O)cc1C (stereo not given)	·	1%	·	-6%[46.1 µM]	·
COc1cc2cc(CN(CCc3cccc(C)c3)C(=S)NCCCN3CCOCC3)c(=O)[nH]c2cc1OC	243%	-3%	10µM*	?	-11%
CCCCn1c(N)c(N(CCC(C)C)C(=O)COC(=O)Cc2ccc(Cl)cc2)c(=O)[nH]c1=O	·	·	13µM*	?	3%[11.6 µM]
Nc1ccc(C(=O)OCC(=O)N2CCc3ccccc3C2)cc1[N+](=O)[O-]	-21%	-3%	24%	?	-19%
CC(C(=O)Nc1ccc([N+](=O)[O-])cc1)N1CCN(C/C=C/c2ccccc2)CC1 (stereo not given)	124%	-14%	13µM*	8%	?
O=C(Nc1ccc(F)cc1F)Nc1sccc1-c1nc2ccccc2s1	7.9µM*	7%	·	·	39%
Cc1ccc(NC(=O)[C@H](NC(=O)[C@@H]2Cc3ccccc3CN2)c2ccccc2)c(C)c1	10%	-5%	·	·	72%
C[C@@H]1CC2CCCC2[C@]2(O1)C(=O)Nc1ccccc12 (stereo not given in full)	·	·	-4%[14.2 µM]	·	·
COc1cc(OC)cc(-c2cc3nc(C)c(CCC(=O)NCc4ccc(Cl)cc4)c(C)n3n2)c1	·	21%	4.5µM*	?	·
NC1(C(=O)O)CCc2cc(C(=O)O)ccc21 (stereo not given)	·	·	23%	-13%	·
COc1ccc(-n2nc(C(=O)NCC(=O)NC3CCCCC3)c3ccccc3c2=O)c(OC)c1	-6%	?	?	13µM*	0%
COc1ccc(NS(=O)(=O)c2cc(NC(=O)Cc3cccs3)ccc2C)cc1	-20%	-3%	?	1.8µM*	15%
COc1ccccc1C(CC(=O)Nc1ccc(Cl)cc1)c1ccc(OC(C)C)cc1 (stereo not given)	-3%	?	?	-23%	9%
NNC(=O)C1CC1c1ccc(Cl)cc1 (stereo not given)	-29%	-19%	0%	2.6µM*	24%
COc1cccc(CN(C)C(=O)c2cccc(S(=O)(=O)N3CCN(c4ccccc4)CC3)c2)c1OC	·	·	0%	·	-7%
CCCCOc1ccccc1C1CC(=O)Nc2ccc3ccccc3c21 (stereo not given)	·	12%	?	-23%[46.1 µM]	·
CN(C)c1ccc(/C=N/N2C(=O)c3ccccc3C2=O)cc1	-9%	-5%	·	·	0%
Cc1ccccc1NC(=O)CN(C)S(=O)(=O)c1cccc2nsnc12	·	-3%	·	28%[46.1 µM]	·
O=C(c1ccc(-c2cccc(C(F)(F)F)c2)o1)N1CCCCCCC1	72%	?	-24%	-2%	-21%
Cc1ccc(C(C#N)c2ccc(C(=O)c3ccc(F)cc3)cc2)cc1 (stereo not given)	-9%	2%	?	10µM*	-6%
CC(=O)N1[C@H](C)C=C[C@]1(Cc1ccccc1)C(=O)NCCc1c[nH]c2ccccc12	24%	6%	·	·	-4%
COc1ccc(S(=O)(=O)N2CCCCC2)cc1NC(=O)C1COc2ccccc2O1 (stereo not given)	-9%	-7%	11µM*	?	-14%
SMILES	AmpC inh no detg	AmpC detergent	MARV entry inh	LASV entry inh	AMA1 RON2 block
Cc1ccc(/C=N/Nc2nc(C)cc(C)n2)cc1	-6%	4%	-2%[46.1 µM]	?	81%
Cc1cccc(C)c1NC(=O)c1cc(S(=O)(=O)N2CCc3ccccc3C2)ccc1F	·	1%	·	?	·
COc1cc2c(cc1NC(=O)CSc1nc3ccccc3[nH]1)oc1ccccc12	7.9µM*	-1%	21µM*	?	-2%
CCOC(=O)C1CCCN(Cc2ccc(OCC)cc2)C1 (stereo not given)	-12%	?	-28%	8%	-7%
Cc1ccc(-c2csc(NC(=O)CSC3=NCCS3)n2)cc1	-34%	1%	-6%	-17%	7%
COC(=O)[C@@]1(C=C2c3ccc(F)cc3[C@@H](OC)[C@@H]2C)[C@@H]2C=CC[C@@H]21	·	·	-19%[14.2 µM]	·	·
COc1ccc(/C(O)=C2\C(=O)C(=O)N(Cc3ccco3)[C@@H]2c2cccs2)cc1	·	·	-1%	·	·
O=C(NC(Cc1c[nH]c2ccccc12)C(=O)Nc1ccc(F)cc1)c1cccs1 (stereo not given)	-27%	?	?	1.4µM*	-1%
CCCCN(CC)CCNC(=O)c1cc2c(=O)n(C)c3ccccc3c2s1	28%	1%	7.9µM*	?	1%
CC(C)OC(=O)c1cc2c(ccn2C)n1CC(=O)N(Cc1ccccc1)c1ccc(F)cc1	2%	?	5.2µM*	5µM*	?
Cc1cc2oc(C(=O)Nc3ccc(S(=O)(=O)N4CCCC(C)C4)cc3)cc(=O)c2cc1Cl (stereo not given)	-42%	-13%	11µM*	?	15%[11.6 µM]
O=C(Nc1sc2c(c1C(=O)O)CCCC2)c1ccc(F)cc1	-32%	-13%	2.5µM*	?	-1%
O=C(O)c1ccccc1N/N=C\c1ccnc2ccccc12	-27%	?	4µM*	?	-8%
COc1ccc(N2CCN(C(=O)c3oc4ccccc4c3C)CC2)cc1	5%	-14%	-26%[46.1 µM]	·	14µM*
O=C(Nc1nc2ccccc2n1CCOc1ccccc1)c1ccco1	-13%	-13%	?	?	31%
CCCCN(CC)C(=O)CSc1nc2n[nH]c(C)c2c(=N)n1-c1ccc(CC)cc1	·	-2%	·	-17%[46.1 µM]	·
O=C1[C@H]2[C@H]3[C@H](O)[C@H](O)C/C(=N\OCc4ccccc4)[C@@H]3CC[C@H]2C(=O)N1C[C@@H]1CCCO1	·	·	6%[14.2 µM]	·	·
Cc1ccc(-n2cc(CN3CCNC(=O)CC3)c(-c3ccc(F)cc3)n2)cc1	139%	-3%	-22%[46.1 µM]	3%	-13%
CCCCN(CCCC)S(=O)(=O)c1ccc(NC(=O)Cc2cccs2)cc1	?	-11%	?	9.2µM*	4%
CC1CCN(CC(=O)Nc2cccc(C(=O)Nc3cccc(C(F)(F)F)c3)c2)CC1	47%	-7%	8.9µM*	?	9%
COc1cc(NC(=O)c2ccccc2Cl)ccc1NC(=O)c1ccco1	-25%	1%	19%	-23%	0%
C=CCN1C(=O)CSc2ccc(C(=O)NCc3ccco3)cc21	-24%	-7%	-3%	-17%	-12%
O=C(NCc1ccccc1F)c1ccc2ccccc2n1	-12%	0%	4%[46.1 µM]	?	26%
C[N+](C)(C)CCC(=O)N1C/C(=C/c2ccccc2)C(=O)/C(=C\c2ccccc2)C1	·	·	?	?	-4%
C(=C\c1ccco1)/c1ccc2ccccc2n1	-48%	-11%	2.8µM*	?	-17%
CNC(=O)NC1CCCC(C2=NC(C)=NCC2)C1 (stereo not given)	·	·	5%	·	·
O=[N+]([O-])c1cc(Cl)cc(/C=N/NC(=S)Nc2ccc(S(=O)(=O)N3CCOCC3)cc2)c1O	-57%	-13%	·	·	10µM*
